Activity (protection/inhibition) data for one compound are collected here from PubChem BioAssay AID651871 (Sanford-Burnham Center for Chemical Genomics, 2012).

Where “and” joins values, the source holds several entries; their conditions need not be identical. Equal entries are not always repeated.

In the experiment the test system is HL-1. In words: cardiomyocyte survival under oxidative or metabolic stress – cell-based, panel, H9c2 and HL-1, ATP luminescence, set 2, SAR follow-up (AID 651871).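 Further: cells exposed to stressor for 2 h before ATP readout; reference of the scale not given here.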 Particulars: H9c2/HL-1 cardiomyocytes, 2-deoxyglucose stress, with 2-deoxyglucose, run 15, at 19.8 µM (top of the series).

For the compound `COc1ccc2c(c1OC)C(=O)N1c3ccccc3C(=O)N(Cc3cccc(Cl)c3Cl)C21` (stereo unspecified), the activity (protection/inhibition) was 69.2% and 28.8%.
